PAD4 inh: human PAD4 inhibitors, primary screen, biochemical, fluorescence polarization, 1536-well format; Protein-arginine deiminase type-4 (Homo sapiens), Q9UM07; recombinant PAD4, RCA probe fluorescence polarization; inhibition, % at 6.36 µM; 330,000 compounds, 0.41% hits; AID 485272, 2010;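 active means percent inhibition above a cutoff equal to the mean of all tested compounds plus 3 SD, cut at about 15% in these data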;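 further: 0% = PAD4 with RCA probe and DMSO and 100% = probe without PAD4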
Fam108B inh: mouse Fam108B serine hydrolase inhibitors, primary screen, counter-screen for RBBP9 inhibitor project, biochemical, fluorescence polarization | recombinant Fam108B, FP-Rh probe fluorescence polarization | inhibition, % at 9.51 µM | 300,000 compounds, 0.33% hits | AID 1947, 2009;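 active means inhibition above the screen mean inhibition plus 3 SD, computed separately per campaign, cut at about 18% in these data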;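 further: inhibitors lower polarization as less probe binds the enzyme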
LYPLA1 counter: LYPLA1 inhibitors, primary screen, counter-screen for PME1 inhibitor project, biochemical, fluorescence polarization, FP-Rh probe ABPP; inhibition, % at 5.9 µM; Acyl-protein thioesterase 1 (Homo sapiens), O75608; 320,000 compounds, 0.16% hits; recombinant LYPLA1;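 active means inhibition above the mean of all tested compounds plus 3 SD, set per campaign, cut at about 14% in these data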;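 further: inhibitors block serine hydrolase probe labeling of LYPLA1 so polarization falls; 0% = enzyme with DMSO and 100% = wells lacking LYPLA1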
Target sequence (O75608 whole entry, looked up): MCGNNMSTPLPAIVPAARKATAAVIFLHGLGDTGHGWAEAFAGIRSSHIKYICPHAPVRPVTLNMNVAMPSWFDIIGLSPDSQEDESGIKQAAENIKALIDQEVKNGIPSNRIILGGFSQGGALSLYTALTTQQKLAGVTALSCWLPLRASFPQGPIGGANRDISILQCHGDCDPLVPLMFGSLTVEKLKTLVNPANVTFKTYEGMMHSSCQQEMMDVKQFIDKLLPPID
GSTO1 inh: inhibitors of recombinant GSTO1, primary screen, counter-screen for RBBP9 inhibitor project, biochemical, fluorescence polarization | Glutathione S-transferase omega-1 (Homo sapiens), P78417 | activity-based probe fluorescence polarization | inhibition, % at 5.96 µM | 300,000 compounds, 1.1% hits | AID 1974, 2009;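 active means inhibition above the campaign mean inhibition plus 3 SD, cut at about 35% in these data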;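 further: 0% = GSTO1-1 with DMSO and 100% = wells lacking GSTO1-1 enzyme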
Target sequence (P78417 whole entry, looked up): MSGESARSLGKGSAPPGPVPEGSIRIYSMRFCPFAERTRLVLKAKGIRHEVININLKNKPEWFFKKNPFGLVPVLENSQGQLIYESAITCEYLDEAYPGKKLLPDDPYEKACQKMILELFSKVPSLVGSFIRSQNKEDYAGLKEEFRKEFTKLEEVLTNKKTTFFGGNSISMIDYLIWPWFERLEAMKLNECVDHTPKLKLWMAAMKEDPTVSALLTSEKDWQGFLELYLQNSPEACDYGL
PME-1 inh: PME-1 inhibitors via competitive probe labeling, primary screen, biochemical, fluorescence polarization, FP-Rh probe, HTS; Protein phosphatase methylesterase 1 (Homo sapiens), Q9Y570; 320,000 compounds, 0.53% hits; inhibition, % at 5.9 µM; recombinant PME-1;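 active means inhibition above the campaign mean of all compounds plus 3 SD, cut at about 26% in these data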;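 further: competitive labeling of PME-1 active site by serine hydrolase directed probe; 0% = PME-1 with DMSO and 100% = wells lacking PME-1 enzyme; inhibitors block probe labeling so polarization falls and inhibition rises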
LYPLA2 inh: LYPLA2 inhibitors, primary screen, counter-screen for PME1 inhibitor project, biochemical, fluorescence polarization, FP-Rh probe ABPP; Acyl-protein thioesterase 2 (Homo sapiens), O95372; recombinant LYPLA2; inhibition, % at 5.9 µM; 320,000 compounds, 0.38% hits; AID 2177, 2009;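 active means inhibition above the screen-wide mean plus 3 SD, limit set per campaign, cut at about 26% in these data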;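 further: 0% = LYPLA2 with DMSO and 100% = wells lacking LYPLA2 enzyme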
Target sequence (O95372 whole entry, looked up): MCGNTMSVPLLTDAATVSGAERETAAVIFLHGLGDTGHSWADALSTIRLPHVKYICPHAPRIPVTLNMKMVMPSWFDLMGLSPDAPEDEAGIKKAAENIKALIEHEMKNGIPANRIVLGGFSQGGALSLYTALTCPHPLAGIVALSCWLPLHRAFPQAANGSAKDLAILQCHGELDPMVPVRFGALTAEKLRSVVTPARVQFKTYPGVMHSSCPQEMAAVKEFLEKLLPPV
PAD4 confirm: human PAD4 inhibitors, confirmation, biochemical, fluorescence polarization. shares compounds with PAD4 inh. recombinant PAD4, RCA probe fluorescence polarization. inhibition, % at 6.36 µM. 1,200 compounds, 28% hits;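 active means mean inhibition across replicates above the hit cutoff set by the earlier primary screen, cut at about 15% in these data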;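 further: inhibitors block active-site labeling by the probe so polarization falls; 0% = PAD4 with probe and DMSO and 100% = probe without PAD4 enzyme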
Numbers without * were called inactive; x = not tested or not shown. The list is not random: actives were taken first. Their share in the collection is about 1.8%.

SMILES | PAD4 inh | Fam108B inh | LYPLA1 counter | GSTO1 inh | PME-1 inh | LYPLA2 inh | PAD4 confirm
COC(CNc1cc(=O)oc2ccccc12)OC | 2.6 | -2.5 | 2.9 | 0.9 | 2.9 | 10.3 | x
Cc1ccc(-c2csc(NC(=O)CSC3=NCCS3)n2)cc1 | 20.1* | -2.6 | -7.3 | -14.4 | 2.2 | -9.1 | 15.9*
CC(=O)Nc1ccc(NC(=O)c2ccccc2S(=O)(=O)c2ccc([N+](=O)[O-])cc2)cc1 | 2.8 | 3.0 | -0.1 | 4.9 | 2.2 | -4.5 | x
COc1ccc(N(C)S(=O)(=O)c2cccc(C(=O)OCC(=O)NCc3ccccc3OC)c2)cc1 | -3.2 | 2.7 | -0.3 | -5.9 | 5.5 | -0.8 | x
COc1ccc(Cl)cc1NC(=S)NCc1ccc(S(N)(=O)=O)cc1 | -0.7 | -0.2 | -4.8 | -1.1 | 4.4 | 2.4 | x
CC1(C)Cc2c(cnn2-c2ccc(F)cc2)C(NC(=O)C2CCC2)C1 (centres undefined) | -9.6 | 4.5 | -3.1 | 2.3 | -1.4 | 0.4 | x
Cc1ccc(S(=O)(=O)N2CCC(C(=O)C3C(=O)CC(C)(C)CC3=O)CC2)cc1 | -2.6 | 5.6 | -0.5 | -0.9 | 0.1 | -6.2 | x
O=c1c2cc(F)ccc2sn1-c1ccc(F)cc1 | 30.2* | x | 2.5 | x | 8.5 | 12.2 | 25.4*
Nc1ccc(N2CCCC2)c(S(=O)(=O)Nc2cccc(C(F)(F)F)c2)c1 | -4.9 | x | x | x | x | x | x
Cc1ccc(/C=N/Nc2nncn2N)cc1 | 46.4* | 3.1 | -0.7 | 16.3 | 4.6 | 2.4 | 1.4
O=C1COc2ccc(C(=O)COC(=O)c3ccccc3F)cc2N1 | -4.7 | x | x | x | x | x | x
COc1cc(SC#N)ccc1N=Cc1c(C)[nH]n(-c2ccc(C)cc2C)c1=O | 22.3* | 1.5 | 0.4 | 15.8 | -2.0 | -0.3 | 36.5*
COc1cccc2c1OC1(C)CC2NC(=O)N1c1cccc(C(=O)N2CCN(c3ccccc3)CC2)c1 (centres undefined) | 1.8 | 3.8 | -0.1 | 4.0 | 0.9 | 1.0 | x
c1cc(CNc2ccc(N3CCOCC3)cc2)ccn1 | 24.8* | -0.7 | -2.5 | 18.1 | 6.3 | 4.4 | 3.6
C[C@H](CO)N1C[C@H](C)[C@@H](CN(C)Cc2ccncc2)Oc2ccc(NC(=O)Cn3cnnn3)cc2C1=O | 3.8 | x | x | x | x | x | x
COc1ccccc1N1CCN(C(=O)C2CCN(S(=O)(=O)c3ccccc3F)CC2)CC1 | -0.5 | x | 3.2 | x | 15.7 | 1.7 | x
CCOc1ccc(NC(=O)CSc2nncc(=O)n2N)cc1 | 15.2* | -3.2 | 0.5 | 18.5 | -1.0 | -4.2 | 6.8
O=c1[nH]c(N2CCOCC2)cc2ccccc12 | 19.6* | 1.6 | -1.8 | 25.4 | 3.2 | 2.5 | -7.3
Nc1ccccc1O | 15.5* | x | 1.4 | x | 2.7 | -2.4 | -0.3
CN1CCC(=NNC(=O)CN(c2cccc(Br)c2)S(C)(=O)=O)CC1 | -0.5 | 0.8 | -2.3 | 3.2 | 1.0 | 9.1 | x
Cc1ccc(SCc2cc(=O)n(C)[nH]2)cc1 | 23.9* | 2.3 | -4.1 | 53.4* | -1.3 | 5.0 | -0.5
O=C(NC(=S)Nc1ccc(F)c([N+](=O)[O-])c1)c1ccccc1F | 17.5* | 2.7 | -2.6 | 10.9 | 4.7 | -7.9 | 3.1
CCC1OC2(C)OC(=N)C1(C#N)C(C#N)(C#N)C2c1ccccc1 (centres undefined) | 15.5* | 10.9 | 8.7 | 12.8 | 11.0 | 14.3 | -1.2
CC(C)N(Cc1ccccc1)S(=O)(=O)c1cccs1 | 0.0 | 2.5 | 1.3 | 0.5 | -5.3 | -6.8 | x
N#CC12COC3(CCCCC3C1(C#N)C#N)OC2=N (centres undefined) | 22.1* | -2.6 | 5.3 | 6.5 | 12.4 | 13.7 | 3.7
SMILES | PAD4 inh | Fam108B inh | LYPLA1 counter | GSTO1 inh | PME-1 inh | LYPLA2 inh | PAD4 confirm
Nc1c(N(CCO)C(=O)C2CCCC2)c(=O)[nH]c(=O)n1Cc1ccccc1 | -1.3 | x | x | x | x | x | x
CN(C)S(=O)(=O)c1ccc(Cl)c(NC(=O)COC(=O)c2ccc(O)cc2)c1 | 0.2 | 4.4 | 1.0 | 0.6 | 13.7 | -6.0 | x
Nc1ccccc1C(=O)NC1CCCNC1=O (centres undefined) | 28.8* | 4.0 | 0.1 | 3.5 | -1.8 | 8.2 | 1.1
O=C1c2c(O)ccc(O)c2C(=O)c2c(NCCNCCO)ccc(NCCNCCO)c21 | -2.8 | 6.1 | 2.2 | 4.5 | 1.9 | 4.1 | x
COc1cc(SC#N)ccc1N=Cc1c(C)[nH]n(-c2cccc3ccccc23)c1=O | 30.9* | 7.9 | 1.0 | 9.0 | 0.9 | -3.2 | 45.5*
Cc1ccc(C(=O)NCCNc2ccc([N+](=O)[O-])cc2C(F)(F)F)cc1 | 4.1 | -0.6 | -3.0 | 12.8 | 8.2 | 8.0 | x
COCCn1c(=S)[nH]c2cc(OC)c(OC)cc2c1=O | 42.8* | -2.8 | -1.8 | -0.9 | -3.4 | -1.3 | -2.6
Cc1cc(Cl)c2oc(C(=O)N(C)Cc3ccon3)c(C)c2c1 | -3.9 | 4.5 | -1.5 | -2.2 | -3.7 | -4.3 | x
Cc1ccc(C(=S)N2CCCCCC2)cc1 | -9.3 | -2.9 | -2.1 | 1.8 | -13.6 | -4.4 | x
CN(C)c1ccc(N/C=C/C(=O)c2ccc(F)cc2)cc1 | 31.2* | -3.0 | -2.5 | 45.5* | 6.6 | 2.3 | -2.3
CC[n+]1c(C)sc2cc(OC)ccc21 | 17.1* | 3.0 | 3.4 | 11.0 | -7.6 | 7.1 | 12.6
C/C(=N\NC(=O)C(=O)Nc1cccc(Cl)c1C)c1ccncc1 | 25.4* | 4.8 | 1.2 | 4.5 | -2.2 | -5.0 | 2.0
Cc1cc(C)c(NC(=O)CSc2nc3ncc(Br)cc3[nH]2)c(C)c1 | 1.1 | -11.2 | -1.4 | 4.8 | -9.9 | -4.6 | x
N#Cc1nc(N2CCCCC2)nc(N2CCOCC2)n1 | 18.5* | 6.2 | -1.3 | -1.4 | -2.1 | -0.2 | 23.8*
CCOC(=O)c1c(S(=O)(=O)NCC(=O)NCc2ccccc2Cl)c(C)n(C)c1C | -0.5 | 3.3 | -1.3 | -0.8 | 2.3 | -6.4 | x
COc1ccc(OCC(=O)OCC(=O)NC2CCCCC2C)cc1 (centres undefined) | 0.8 | x | -1.5 | x | 0.7 | 1.0 | x

Assay outcomes from PubChem BioAssay.
